Measured values reported in the supplement of paper PMC4206467.

These compounds were tested on Perkinsus marinus PRA240 (assay: ATP content (proliferation) relative to DMSO control; higher = more parasite growth (less inhibition)). Conditions: 20 µM; 4 days.
Procedure: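 Perkinsus marinus PRA240 trophozoites (2-5x10^6 cells/ml, 100 µl, 96-well) were exposed once to MMV Malaria Box compounds at 20 µM (0.1% DMSO) in triplicate. ATP content (ATPlite bioluminescence) was read at day 4 post-exposure and normalised to DMSO + cells control wells (100% activity). Compounds were identified by joining plate and well to the Malaria Box list.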

SMILES	ATP content [%]
CCOc1c(Cl)cc(CNC(C)C(O)c2ccccc2)cc1OC (stereo not given)	75.7
COc1ccc(CN2CCN(Cc3ccccc3)CC2)c(O)c1	194
Oc1ccc(Br)cc1CN1CCN(Cc2cccc(F)c2)CC1	95.2
Oc1ccc(C(=C(Cl)Cl)c2ccc(O)cc2)cc1	137
CCCCCCc1cc(O)c2c3c(c(=O)oc2c1)CCC(C)C3 (stereo not given)	33.1
COc1cc(CNCCc2ccc(Cl)cc2)cc(OC)c1O	130
O=C(CCc1ccco1)NC1CCN(CC2(c3ccc(Cl)cc3)CCC2)CC1	103
CCOc1cc(CNC(C)C(O)c2ccccc2)cc(Cl)c1OCC (stereo not given)	120
Oc1ccc(Br)cc1CN1CCN(Cc2ccc(Cl)cc2)CC1	129
CN(N=O)C1=C(NC2CCCCC2)C(=O)c2ccccc2C1=O	45.9
